GALR2 antag – GALR2 antagonists in receptor-expressing cells, primary screen. actives 0.39% (n = 140,000). inhibition, % at 4 µM. antagonist mode. AID 828, 2007; in the data active = inhibition above about 27%;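 note: cells stimulated with galanin 1-16 at roughly its EC80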
Target sequence (O43603 whole entry, looked up): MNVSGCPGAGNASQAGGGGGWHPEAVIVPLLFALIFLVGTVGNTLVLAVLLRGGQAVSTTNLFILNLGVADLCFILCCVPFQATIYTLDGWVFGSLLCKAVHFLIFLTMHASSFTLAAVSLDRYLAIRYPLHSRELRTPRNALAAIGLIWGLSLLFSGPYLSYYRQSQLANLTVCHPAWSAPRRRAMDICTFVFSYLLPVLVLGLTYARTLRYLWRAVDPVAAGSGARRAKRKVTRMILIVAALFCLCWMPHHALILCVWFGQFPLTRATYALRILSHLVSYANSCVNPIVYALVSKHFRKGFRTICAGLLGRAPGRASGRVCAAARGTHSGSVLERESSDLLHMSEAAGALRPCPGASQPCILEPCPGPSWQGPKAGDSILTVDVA
Phagocytosis inh – inhibitors of macrophage phagocytosis, primary screen, imaging, J774A.1 cells, IgG beads; J774A.1 macrophage IgG-bead phagocytosis; AID 1029, 2008; inhibition, % at 5 µM; actives 0.07% (n = 110,000);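 active = inhibition above the mean of the plate negative controls plus 5 SD, cut at about 13% in these data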;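 note: phagocytic index as fraction of beads internalized from green versus red external bead signal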
S1P2 ag – S1P2 receptor agonists, primary screen, cell-based | Sphingosine 1-phosphate receptor 2 (Homo sapiens), O95136 | actives 0.46% (n = 97,000) | activation, % at 4.5 µM | S1P2-expressing cell line, agonist reporter read-out; in the data active = activation above about 16%
Target sequence (O95136 whole entry, looked up): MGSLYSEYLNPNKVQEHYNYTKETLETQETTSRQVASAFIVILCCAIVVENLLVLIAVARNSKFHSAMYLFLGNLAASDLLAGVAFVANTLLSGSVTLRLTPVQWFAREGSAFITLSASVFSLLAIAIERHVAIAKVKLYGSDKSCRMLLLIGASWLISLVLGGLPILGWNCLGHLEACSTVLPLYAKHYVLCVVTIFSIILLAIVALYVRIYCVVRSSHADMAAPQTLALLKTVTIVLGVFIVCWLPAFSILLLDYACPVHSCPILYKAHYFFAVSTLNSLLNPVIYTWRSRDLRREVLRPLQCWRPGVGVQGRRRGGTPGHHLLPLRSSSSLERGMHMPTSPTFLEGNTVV
GALR2 agonist – GALR2 receptor agonists, primary screen, cell-based; Galanin receptor type 2 (Homo sapiens), O43603; GALR2-expressing cells, agonist activation read-out; activation, % (no concentration beside the values); actives 0.48% (n = 140,000); AID 803, 2007; in the data active = activation above about 5%, passing the limit was not always enough
S1P2 antag – human S1P2 receptor antagonists, primary screen, cell-based; Sphingosine 1-phosphate receptor 2 (Homo sapiens), O95136; cell-based S1P2 antagonist assay, inhibition at 5 uM; inhibition, % at 5 µM; actives 0.21% (n = 97,000); AID 736, 2007; in the data active = inhibition above about 45%;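 note: CRE beta-lactamase reporter cells expressing human S1P2 stimulated with S1P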
Candida biofilm – clotrimazole potentiators killing Candida biofilms, primary screen, with clotrimazole, Alamar Blue; C. albicans biofilm + clotrimazole; inhibition, % at 6 µM; actives 0.14% (n = 85,000);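 active = inhibition above 20%; inactive = inhibition below 20%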;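 note: preformed 24 hr biofilms exposed to compound for 48 hr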
Each line names hits and unclear results; the compound was inactive in the other large screens; [ ] = remark or other dose. Rows were chosen to be rich in hits. Some 1.3% of all compounds tested hit in one or more screens of this group.

CN(c1cccc(NC(=O)CN2C(=O)c3ccccc3S2(=O)=O)c1)S(C)(=O)=O	none (no result: Candida biofilm)
CCN(CC)c1ccc(-c2nn3c(-c4ccccc4OC)nnc3s2)cc1	GALR2 agonist 6.8
CC1(C)Cc2c(C#N)c(NCc3ccco3)nc(-c3ccco3)c2CO1	none (no result: S1P2 ag, S1P2 antag)
CCOCC(=O)Nc1nnc(COC)s1	none
O=C1c2cnc3nc(SCc4cccc(Cl)c4)nn3c2CC2c3ccccc3CCN12 (stereo not drawn)	none (no result: Candida biofilm)
CC(C)c1nc2sc3c(NCc4ccco4)ncnc3c2c2c1COC(C)(C)C2	S1P2 ag 19.6
O=C(NN=c1c(=O)c2ccccc2c1=O)c1ccccc1	none (no result: Candida biofilm)
COC(=O)c1c(C)[nH]c(C(=O)/C=C/c2ccccc2)c1C	GALR2 agonist 6.2 (no result: S1P2 ag, S1P2 antag, Candida biofilm)
CCC(=O)Nc1c(C#N)c2nc3ccccc3nc2n1C1CCCCC1	none
COc1ccc(C(C)=O)cc1COC(=O)CNC(=O)c1cc(C)cc(C)c1	none (no result: S1P2 ag, S1P2 antag, Candida biofilm)
COc1cc2c(cc1OC)C(COc1ccc3c(C)cc(=O)oc3c1)N(C(=O)c1ccco1)CC2 (stereo not drawn)	S1P2 ag 21 (no result: Phagocytosis inh)
Cc1cc(C(C)(C)C)cc(S(=O)(=O)NCC(=O)O)c1C	none
Cc1ccc(-c2nn3c(C)nnc3s2)cc1NC(=O)c1ccc(-c2cccc(Cl)c2)o1	none
Cc1cccc(S(=O)(=O)NCCC(=O)OC(C)C(=O)NC(=O)NC2CCCCC2)c1 (stereo not drawn)	none
COc1ccc(Cn2c(-c3ccc(OC)cc3)nc3c(c(=O)c4ccccc4n3C)c2=O)cc1	none (no result: S1P2 ag, S1P2 antag, Candida biofilm)
O=C(NNS(=O)(=O)c1ccc(Cl)cc1)c1ccc(S(=O)(=O)N2CCCCC2)cc1	none (no result: S1P2 ag, S1P2 antag, Candida biofilm)
CCCCNc1cc(=O)n(C)c(=O)[nH]1	S1P2 ag 37.6
CCOc1ccc2nc(N3CCC(C(=O)N4CCN(C(=O)c5ccco5)CC4)CC3)sc2c1	none (no result: S1P2 ag, S1P2 antag)
O=[N+]([O-])c1ccc(N/N=C2/CCCCC2c2ccccn2)cc1 (stereo not drawn)	none (no result: S1P2 ag, S1P2 antag, Candida biofilm)
CCC(=O)c1cc2c(C)cc(=O)oc2c(C)c1OC(C)=O	none (no result: S1P2 ag, S1P2 antag, Candida biofilm)
CN(c1ccc(C(=O)Nc2ccccc2C(F)(F)F)cc1)S(C)(=O)=O	Phagocytosis inh 54
COc1cc2c(cc1OC)/C(=C/C#N)NC(C)(C)C2	S1P2 ag 26
Cc1nc(C(=O)N(C)C)nn1-c1cc(Cl)cc(Cl)c1	none (no result: Candida biofilm)
O=C(c1ccc(-c2ccccc2)cc1)N1CCN(Cc2ccccn2)CC1	none
FC(F)(F)C1=CC(c2ccc(Br)cc2)=NCCN1	none
CCCn1c(CN(C)Cc2ccccc2)nc2c1c(=O)n(C)c(=O)n2C	none (no result: Phagocytosis inh)
COc1ccccc1NC(=O)CSc1ncnc2c1oc1ccccc12	S1P2 ag 24
CCSc1ncc(C)cc1[N+](=O)[O-]	none (no result: S1P2 ag, S1P2 antag, Candida biofilm)
Cn1c(SCC(=O)NC(=O)NCc2ccco2)nnc1-c1ccccc1	none
CC(=O)Oc1ccc2c(C)cc(=O)oc2c1	none
CN(C)CCCNCCNC(=O)/C=N\O	none (no result: Candida biofilm)
CC(C)CC(=O)N=C1SC2CS(=O)(=O)CC2N1Cc1ccccc1 (stereo not drawn)	none (no result: S1P2 ag, S1P2 antag, Candida biofilm)
CC(=O)c1ccc(N2CCN(C(=O)c3ccco3)CC2)c(F)c1	Phagocytosis inh active
COc1ccc(/C=c2\sc3nc(-c4ccccc4)c(-c4ccccc4)n3c2=O)cc1OC	S1P2 ag 22 (no result: Candida biofilm)
C=CCn1c(SCC(=O)NC(=O)NCc2ccco2)nc2sc(C)c(C)c2c1=O	GALR2 agonist 6.2
Cc1cccc(S(=O)(=O)N(CC(=O)Nc2ccccc2C)Cc2ccco2)c1	Candida biofilm 38.5
COc1cccc(-c2nnc3n2N=C(C(C)(C)C)CS3)c1	S1P2 antag 98 (no result: Phagocytosis inh)
O=C(Nc1ccc(S(=O)(=O)N2CCCCC2)cc1)c1ccc(CN2CCc3ccccc3C2)cc1	S1P2 antag 52 (no result: Phagocytosis inh, Candida biofilm)
CCCCCc1nc(-c2nonc2N)no1	none (no result: Phagocytosis inh, Candida biofilm)
CCCN(CCC)c1nc(N)c(C#N)c(CC#N)c1C#N	S1P2 ag 16
COc1ccc(/C=C/C(=O)c2cc(F)ccc2OC(=O)c2ccccc2)cc1OC	GALR2 agonist 5.5 (no result: Phagocytosis inh, Candida biofilm)
CCOC(=O)c1oc2nc(CC(C)C)c3c(c2c1N)CCC3	none (no result: Phagocytosis inh)
Cc1csc(SCC(=O)Nc2sc3c(c2C#N)CCC3)n1	none
O=c1cc(CO)oc(CN2CCN(CCO)CC2)c1O	none (no result: Candida biofilm)
COc1cccc(OC)c1C(=O)NC(=S)N1CCN(c2ccc(C(F)(F)F)cc2[N+](=O)[O-])CC1	none (no result: Candida biofilm)
O=c1c(-c2nc3ccccc3s2)cccn1Cc1ccc(Cl)c(Cl)c1	S1P2 ag 109.0, GALR2 agonist 11.5 (no result: Candida biofilm)
O=C1c2cccc3c([N+](=O)[O-])ccc(c23)C(=O)N1c1ccc(Cl)cn1	S1P2 antag 70.7 (no result: Candida biofilm)
Cn1nc(C(F)(F)F)c(C(=O)Nc2ccc(F)cc2F)c1Sc1cccc(C(F)(F)F)c1	none (no result: Phagocytosis inh, Candida biofilm)
CC1=C(C(N)=O)C(c2ccncc2)n2nc(-c3ccccc3Cl)nc2N1 (stereo not drawn)	Candida biofilm 21.3
Cc1cc(N2CCN(C)CC2)nc2ccc(NC(=O)c3cccnc3Cl)cc12	Candida biofilm 61
CCNc1nc(NCC)n2c(SCc3nc4ccccc4c(=O)[nH]3)nnc2n1	S1P2 ag 43.2
CCOC(=O)c1cc(-c2ccc3c(c2)OCCO3)nc2c1c(C)nn2CCC#N	GALR2 agonist 7.1
O=C1c2cccc3c(N4CCCCC4)ccc(c23)C(=O)N1c1ccc(Cl)cn1	S1P2 antag 50.5 (no result: Phagocytosis inh)
CCOc1cc2c(C#N)c(N3CCNCC3)nc(N)c2c(N)n1	S1P2 ag 19.8 (no result: Candida biofilm)
N#C/C(=C\c1ccc([N+](=O)[O-])o1)c1nc2ccccc2[nH]1	none (no result: S1P2 ag, S1P2 antag, Candida biofilm)
COc1cccc(NC2C=CS(=O)(=O)C2)c1 (stereo not drawn)	none (no result: Phagocytosis inh)
CC(=O)N1CCN=C1SCc1ccc(Br)cc1	Candida biofilm 24
C=CCn1c(SCCC#N)nnc1-c1ccncc1	none (no result: S1P2 ag, S1P2 antag)
COc1ccc(-c2noc(-c3ccccc3Cl)n2)cc1OC	none
Cc1ccc(-c2nnc3c4ccccc4c(C)nn23)cc1S(=O)(=O)N1CCN(CCO)CC1	S1P2 ag 17.2
O=C(O)CCC(=O)NNC(=O)c1ccc(-c2ccccc2)cc1	none (no result: S1P2 ag, S1P2 antag, Candida biofilm)
Cc1nn(C)c(C)c1S(=O)(=O)N(CC(=O)NCc1cccs1)c1ccc(C(C)C)cc1	none (no result: Phagocytosis inh, S1P2 ag, S1P2 antag)
C=C(C)C1CC=C(C)/C(=N/NC(=S)Nc2ccccc2)C1 (stereo not drawn)	none (no result: S1P2 ag, S1P2 antag, Candida biofilm)
CCOc1ccc2c(c1)-c1c(ssc1=S)C(C)(C)N2C(=O)c1ccco1	Phagocytosis inh 90.7[artifact] (no result: S1P2 ag, S1P2 antag, Candida biofilm)
O=C(Nc1ccc(-c2nc3ccc(NC(=O)c4cccs4)cc3[nH]2)cc1)c1cccs1	GALR2 antag 28
Cc1cc(-n2c(C)cc(C(=O)CSc3nnc4sc5ccccc5n34)c2C)no1	none
Cc1noc(C)c1S(=O)(=O)N1CCCC(C(=O)N2CCN(C3CCCCC3)CC2)C1 (stereo not drawn)	none (no result: S1P2 ag, S1P2 antag)
N#CCSc1nnc(-c2ccccc2)c(-c2ccccc2)n1	S1P2 ag 16.4 (no result: Candida biofilm)
CCOC(=O)c1ccc(NC(=O)Cn2nnc(-c3ccccc3)n2)cc1	none
CCOC(=O)c1ccc2[nH]c(C)c(CCC(C)=O)c(=O)c2c1	none
CCOC(=O)Cc1c(C)c2ccc(N(CC)CC)cc2oc1=O	S1P2 ag 20.3, GALR2 agonist 18.9
Cc1ccc(CNC(=O)CCNC(=O)c2ccco2)cc1	S1P2 ag 869

Screens: PubChem BioAssay, several laboratories
